Screening results as filed in PubChem.
The list is not random: actives were taken first. Their share in the collection is about 6.2%.
MARV entry inh: blocks Marburg virus binding to or entry into cells | Marburg virus pseudotyped entry inhibition, cell reporter | Potency, µM (highest dose often 37.8 µM), for the others: top-dose activity change, negative = inhibition, actives largely listed as inhibitors | actives 1.8% (n = 300,000); calls by dose curve; tested in HEK293 cells; note: potency is the fitted concentration of half-maximal effect
FMDV inh: blocks foot and mouth disease virus; FMDV antiviral cell-based qHTS; Potency, µM (top dose mostly 57.9 µM), inactives show top-dose activity change, negative = inhibition, hits mostly inhibitors; actives 1.2% (n = 410,000); AID 1159524; calls by dose curve; tested in HEK293T cells; note: read-out not given here; potency is the fitted concentration of half-maximal effect; nearly all actives have a fitted effect of over 45% in size
HCMV antiviral: blocks human cytomegalovirus replication; AID 1259415; activity change, negative = inhibition, % at 57.5 µM; actives 4.5% (n = 410,000); HFF cells, HCMV-luciferase reporter, 72 h; active compounds read low; in the data active = activity change below about -60%; inconclusive = no clear call, values can overlap the other calls; inactive = above about -39%
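Cell-based, HFFs, 1000 cells/well, 16 h 37C; cpds in DMSO + HCMV-luc, MOI 1 PFU/cell; 72 h 37C; OneGlo luminescence after 5 min RT; norm. to buffer vs Salinomycin 10uM.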
Lassa entry inh: blocks Lassa virus binding to or entry into cells; Lassa virus pseudotype entry inhibition, cell reporter; Potency, µM (series often up to 37.9 µM), without a hit: at the top dose activity change, negative = inhibition, hits mostly inhibitors; actives 1.2% (n = 300,000); AID 540256; calls by dose curve; tested in HEK293 cells; note: potency is the fitted concentration of half-maximal effect; nearly all actives have a fitted effect of over 50% in size
An asterisk follows results filed as active; ? = inconclusive; . = not tested or not shown; [ ] = remark or other dose. % is set by controls: 0 for no effect and ±100 for the full control effect.

SMILES	MARV entry inh	FMDV inh	HCMV antiviral	Lassa entry inh
O=C(CSc1nnc(-c2ccncc2)n1-c1ccccc1)Nc1ccc(F)cc1	.	4%	3	-5%[46.1 µM]
CN(C)CCCNC(=O)[C@@H]1[C@@H](CO)[C@@H]2Cn3c(cccc3=O)[C@H]1N2C(=O)Nc1cc(F)ccc1F	.	.	1	.
N#C/C(=C\c1ccc([N+](=O)[O-])o1)c1nc2ccccc2[nH]1	-1%	25µM*	-94*	.
CCOc1ccc(CCNC(=O)c2ccc3nc(N4CCOCC4)sc3c2)cc1OCC	-5%[46.1 µM]	14µM*	?	-13%
C=C(CCN1C=C(C(=O)OCC)C(c2ccccc2)NC1=O)c1ccc(Cl)cc1 (stereo unspecified)	14%[14.2 µM]	.	.	.
COc1cccc(/C=N\NC(=O)c2ccc(Cn3cc(Br)c([N+](=O)[O-])n3)o2)c1O	4µM*	10%	-81*	6.3µM*
NC(=NC1CCCCC1)c1ccc(Cl)cc1	?	1.4µM*	-27	-6%[46.1 µM]
Fc1ccc(Nc2cccc3nccnc23)cc1	?	16%	-64*	-4%
Cc1ccc(-c2nc3cccnc3o2)cc1NC(=O)COc1ccc(C(C)(C)C)cc1	?	?	-29	10µM*
Cc1ccc2[nH]c(=O)c(CN(CC3CCCO3)C(=S)Nc3ccccc3)cc2c1 (stereo unspecified)	?	?	-78*	?
O=C(c1ccc(Cl)cc1)c1cn(Cc2ccccc2)c2cc3c(cc2c1=O)OCCO3	?	0%	-63*	?
COc1ccc(N(Cc2ccccc2)S(=O)(=O)c2cccc(C(=O)Nc3ccccn3)c2)cc1	?	4%	?	13µM*
O=C(CSc1nc2ccccc2nc1N1CCCC1)Nc1ccc(F)cc1	.	10%	-65*	.
Cc1ccc2c(c1)CN(CCNC(=O)C(C)Oc1ccccc1)CC(C)O2 (stereo unspecified)	.	-8%	.	.
O=C(Nc1cc(Cl)ccc1O)c1cc(-c2ccc3c(c2)OCO3)on1	?	48%	77	29%[46.1 µM]
COc1cc2c(cc1OC)C(C1C(=O)CC(C)(C)CC1=O)N(C(=O)CCl)CC2 (stereo unspecified)	?	0%	-39	?
c1ccc(-c2cn3ccccc3n2)cc1	11µM*	4%	94	-16%[46.1 µM]
O=C(NC(c1ccc(F)cc1)c1ccc2ccccc2n1)C1CCN(CCOc2ccc(Cl)cc2)CC1 (stereo unspecified)	.	-11%	-10	.
Cc1nnc(SCC(=O)c2c(N)n(Cc3ccccc3)c(=O)n(C)c2=O)n1C	2%[46.1 µM]	-8%	-33	-9%[46.1 µM]
Cc1ccccc1C1(CC(=O)N2CCCC(C)C2)CC(=O)N(Cc2cccnc2)C1=O (stereo unspecified)	.	6%	.	.
Cc1c(CC(=O)NCCCC(=O)O)c(=O)oc2cc3oc4c(c3cc12)CCCC4	-2%	16%	-66*	-6%
Cc1c(C(=O)N2CCC2)oc2c(F)cccc12	2%	-16%	-19	7%
c1nc(N2CCOCC2)c2cc(-c3ccoc3)ccc2n1	.	1%	.	.
CCOC(=O)c1cccc(NC(=O)CCn2cccc2)c1	-26%	-22%	-8	8.9µM*
CCOC(=O)C1=C(C)NC(C)=C(C(=O)OCC)C1c1c(F)c(F)c(F)c(F)c1F	?	.	.	16µM*
SMILES	MARV entry inh	FMDV inh	HCMV antiviral	Lassa entry inh
O=C(CCN1C(=O)/C(=C/C=C/c2ccccc2)SC1=S)Nc1ccccn1	-29%	-11%	-65*	?
O=C(NCCc1ccccn1)c1cnn(-c2ncc3c(n2)-c2ccccc2CC3)c1C1CC1	.	-27%	.	.
O=c1[nH]nc(SCCS(=O)(=O)c2ccc(F)cc2)n1-c1ccc2c(c1)OCCO2	?	-28%	-81*	-16%[46.1 µM]
CC(=O)N/C(N)=N/c1nc2cc([N+](=O)[O-])ccc2o1	?	51%	-66*	?
COc1ccc2c(c1)c(CC(=O)OCC(=O)N(C)C)c(C)n2C(=O)c1ccc(Cl)cc1	25µM*	12%	-18	?
Cc1ccc(Nc2cc(C)nc3ccc(C)cc23)cc1	11µM*	-28%	-39	?
CC1=CC(C)[C@H](/C=N/n2c(=O)[nH]c3c([nH]c4ccc(Br)cc43)c2=O)C(C)C1 (stereo partly specified)	-25%	-28%	-74*	?
OC(CN1CCOCC1)Cn1c(-c2cccc(Cl)c2)nc2ccccc21 (stereo unspecified)	6%	1%	-102*	12%
Clc1ccccc1C(c1ccccc1)(c1ccccc1)n1ccnc1	16µM*	?	-70*	6.5µM*
COc1ccccc1Cc1c(-c2ccc(F)cc2)nc2cc(C)c(Br)c(C)n12	.	12%	39	.
C=CCNc1nc(N)c(C(=C(C#N)C#N)c2ccc(Br)cc2)s1	?	5.6µM*	?	?
O=C1c2ccccc2NC(c2ccc(Br)s2)N1O (stereo unspecified)	.	3%	-75*	.
Oc1ccc(C(=S)N2CCCCC2)cc1Cl	-16%	-23%	-75*	-10%
Cc1ccc(NC(=O)c2ccc(S(=O)(=O)N3CCC(C)CC3)cc2)nc1	-24%	-15%	-64*	-26%
Cc1ccc(NC(=O)OCCN(C)C(=O)Nc2ccc(C)cc2C)c(C)c1	.	.	-35	.
COc1ccc(OC/C(O)=C(\C#N)c2nc3ccccc3[nH]2)cc1	10%	18%	-9	22%
COc1cc(-c2cc(C)c3cccc(OC)c3n2)cc2c1OCCN(C(=O)CCn1ccc(C)n1)C2	.	-21%	.	.
CC(=O)CCc1ccc(OCC(O)CNC2CCCc3ccccc32)cc1 (stereo unspecified)	?	-9%	-73*	-11%
N=c1ccn(Cc2ccc(Cl)cc2)cc1	?	?	-93*	?
CN(C)c1ccc(CN2CCc3nc(N4CCN(c5ccccn5)CC4)ncc3C2)cc1	.	7.9µM*	-29	?
CCOc1ccc2c(c1)C(=NNC(=O)c1ccncc1)c1cc(OCC)ccc1-2	3.2µM*	-24%	-95*	6.3µM*
CCOC(=O)c1c(C)[nH]c(C(=O)CSc2nnc(-c3ccncc3)n2CC)c1C	-1%	.	-30	-9%
O=C(CSc1n[nH]c(=O)n1C1CC1)Nc1ccccc1	.	-9%	-4	.
N#Cc1ccc(CN2CC[C@@]3(CCCN(C(=O)c4ccncc4)C3)C2)cc1	.	-4%	.	.
CC(=O)Nc1ccc2nc(-c3ccncc3)[nH]c2c1	-2%	2%	49	-6%
SMILES	MARV entry inh	FMDV inh	HCMV antiviral	Lassa entry inh
COc1ccc(CNC(=O)CN(C)Cc2ccc(SC)cc2)cc1	-13%[46.1 µM]	-9%	2	?
Cn1c(CO)c(-c2ccccc2)c2cc([N+](=O)[O-])ccc21	0%	-10%	-37	3%
CCOC1=C(NC(=O)C(C)(C)C)CC(OCC)=C(N2CCOCC2)C1	7%[46.1 µM]	.	.	.
NC(N)=NCCC[C@H](NC(=O)[C@@H](N)Cc1ccc(O)cc1)C(=O)O	.	-5%[6.7 µM]	.	.
COC(=O)c1ccc(Cn2c(SCc3ccc(F)cc3)nc3ccncc32)cc1	6%[46.1 µM]	-29%	10	.
O=S(=O)(NCCc1csc2nc(-c3ccccc3)nn12)c1ccc(Oc2ccccc2)cc1	.	-9%	-67*	?
CCCn1c(CN(C)Cc2ccccc2)nc2c1c(=O)n(C)c(=O)n2C	?	7.9µM*	-68*	?
